Source: PubChem BioAssay AID651692 (Broad Institute, 2012)
Potency and affinity values are given separately. Activity calls are given as the source filed them.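 How the source made its calls: active means fitted half-maximal concentration for loss of cell signal no higher than twice the top valid tested concentration; inconclusive means flat curve at 30 to 70% inhibition, or poor fit; inactive means flat within 30%, signal rise, or potency above limit.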

test: MDA-MB-231 cell growth inhibition, dose response, cytotoxicity control for RAD54 inhibitor project, CellTiter-Glo luminescence, cherry-pick (AID 651692); settings: MDA-MB-231 viability, 24 h; series mostly up to 26 µM;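 further: more negative values mean stronger loss of viable cell signal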

| Compound | outcome |
| --- | --- |
| CN(C)CCCNc1nc2cc(-c3ccc(F)cc3)sc2c(=O)n1C | inactive |
| C(=C/c1nccc2c1[nH]c1ccccc12)/c1ccc2c(c1)OCO2 | inactive |
| CCOCCCNC(=S)Nc1ccc2nc(N3CCN(CC)CC3)cc(C)c2c1 | inactive |
| COc1ccc(-c2nc(NCCCN(C)C)c3ccccc3n2)cc1 | inactive |
| COC(=O)C1=C(C)Nc2nc3ccccc3n2C1c1ccccc1F (centres undefined) | inactive |
| CCCN(CCC)CCCNC(=O)c1cc2cc3ccc(OC)cc3nc2o1 | inactive |
| CCCN1CCN(CCCNC(=O)c2cc3c(=O)n(C)c4ccccc4c3n2C)CC1 | inactive |
| CCOC(=O)c1c(C)n(C)c2ccc(OCC(O)CN3CCC(C)CC3)cc12 (centres undefined) | inactive |
| COc1ccccc1NC(=O)Cn1nnc2sc3c(c2c1=O)CC(C)(C)OC3 | inactive |
| CCN(CC)CCn1c2ccc(Cl)cc2c2nc(C)sc21 | inactive |
| Cc1cccn2c(=O)c3cc(C#N)c(=O)n(CCCN4CCOCC4)c3nc12 | inactive |
| COc1cc(OC)c2nc(C)c3c(c2c1)N(c1ccc(O)cc1)CC3 | inactive |
| Cc1cc(C)c2nc(C)cc(Nc3ccc(C(=O)NCCO)cc3)c2c1 | inactive |
| c1ccc(-c2cc(NCCN3CCCCC3)c3ccccc3n2)cc1 | inactive |
| CN1CCN(CCCNC(=O)c2cc3c(=O)oc4ccccc4c3s2)CC1 | inactive |
| Cn1c(NCCN2CCCC2)nc2cc(-c3ccccc3)sc2c1=O | inactive |
| NC(=O)C1CCN(c2nc(-c3cccnc3)cs2)CC1 | inactive |
| Cc1ccc2nc3c(c(Nc4ccc(O)cc4)c2c1)CCC3 | inactive |
| COc1ccc(OC)c2c(C)cc(NCCN3CCOCC3)nc12 | inactive |
